In all, about 88,000 compounds went through this assay and about 260 (0.3%) were called active.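 How the source made its calls: active means compounds that reduce the energy-transfer binding signal between the protein and its labelled peptide by more than half; inactive means the rest.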 The full list was thinned out, with actives kept by preference.
The compounds below were run against Mothers against decapentaplegic homolog 3 (Homo sapiens) (UniProt P84022) (assay: Smad3/FoxH1 peptide binding inhibitors, primary screen, biochemical, TR-FRET (AID 630;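 further: 0% = Smad3 plus labelled peptide maximal FRET and 100% = peptide-only background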)). Details: TR-FRET Smad3/Dy647-FoxH1 peptide binding, europium anti-His; at 25 µM; active compounds read high.
Sequence of Mothers against decapentaplegic homolog 3 (Homo sapiens) (P84022 whole entry, looked up): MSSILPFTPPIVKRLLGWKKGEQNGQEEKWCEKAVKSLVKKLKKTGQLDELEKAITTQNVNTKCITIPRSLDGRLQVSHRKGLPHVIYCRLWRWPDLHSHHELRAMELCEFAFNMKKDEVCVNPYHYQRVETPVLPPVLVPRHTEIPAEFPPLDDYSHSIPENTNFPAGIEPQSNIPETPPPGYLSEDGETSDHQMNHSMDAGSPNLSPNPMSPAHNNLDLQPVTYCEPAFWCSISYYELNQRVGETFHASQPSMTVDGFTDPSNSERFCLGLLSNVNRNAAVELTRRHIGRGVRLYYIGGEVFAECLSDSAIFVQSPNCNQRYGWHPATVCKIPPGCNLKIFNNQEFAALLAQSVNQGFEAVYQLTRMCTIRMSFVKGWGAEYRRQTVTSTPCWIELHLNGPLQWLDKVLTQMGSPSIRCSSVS

SMILES | inhibition
Cc1ccc(S(=O)(=O)O[C@H]2CN3CCC2CC3)cc1 | 67.3% (active)
c1cc2c(cc1CCNC1CCCCCC1)OCO2 | -10.4% (inactive)
C=C[C@@H]1CN2CC[C@H]1C[C@@H]2[C@H](O)c1ccnc2ccccc12 | -9.04% (inactive)
CC[C@@](O)(C(=O)O)c1cc2n(c(=O)c1CO)Cc1cc3ccccc3nc1-2 | -1.51% (inactive)
O=C1C[C@@H]2OCC=C3CN4CC[C@]56c7ccccc7N1[C@H]5[C@H]2[C@H]3C[C@H]46 (tested in a mixture with another compound) | -5.82% (inactive)

From PubChem BioAssay AID630 (Emory University Molecular Libraries Screening Center, 2007)
